# RORgamma inh: qHTS for inhibitors of ROR gamma transcriptional activity; Nuclear receptor ROR-gamma (Mus musculus), P51450; Drosophila S2 Gal4-RORgamma UAS-luciferase reporter, 20 h; Potency, µM (highest dose often 53.6 µM), inactives show at the highest dose activity change, negative = inhibition, most hits filed as inhibitors; 310,000 tested, 5.4% active; AID 2551, 2010; also: potency is read from the fitted curve at half-maximal effect; % is scaled to controls: 0 for no effect and ±100 for the full control effect; nearly all actives have a fitted effect of over 60% in size
# Target sequence (P51450 whole entry, looked up, the tested form may be a part): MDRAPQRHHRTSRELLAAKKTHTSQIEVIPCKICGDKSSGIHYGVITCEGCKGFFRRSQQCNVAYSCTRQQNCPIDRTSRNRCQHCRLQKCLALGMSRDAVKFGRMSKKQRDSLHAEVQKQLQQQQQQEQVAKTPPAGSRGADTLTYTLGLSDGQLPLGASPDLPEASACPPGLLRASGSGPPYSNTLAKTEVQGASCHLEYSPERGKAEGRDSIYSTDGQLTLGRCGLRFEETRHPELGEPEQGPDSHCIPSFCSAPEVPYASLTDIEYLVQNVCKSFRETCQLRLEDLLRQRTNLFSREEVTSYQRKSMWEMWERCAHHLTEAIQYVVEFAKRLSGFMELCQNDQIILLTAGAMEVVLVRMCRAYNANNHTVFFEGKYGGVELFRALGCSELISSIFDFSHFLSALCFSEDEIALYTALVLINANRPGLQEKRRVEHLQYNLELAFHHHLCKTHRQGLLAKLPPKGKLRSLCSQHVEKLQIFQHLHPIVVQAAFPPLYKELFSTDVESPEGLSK
#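 In this cell-based reporter format, copper sulfate (700 uM final) drives Gal4–ROR gamma fusion expression from a metallothionein promoter in Drosophila Schneider cells; compounds preincubated 1 hr, reporter read after 20 hr at ambient temperature.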
# CtBP-E1A blk: qHTS Assay for Inhibitors of the CtBP/E1A Interaction. AlphaScreen GST-E1A/His-CtBP binding, 1536-well; active compounds read low. activity change, % (no concentration beside the values). 340,000 tested, 0.49% active. AID 651724, 2012; in the data active = activity change below about -65%; inconclusive = mostly about -30% to -63%; also: % is scaled to controls: 0 for no effect and ±100 for the full control effect
#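 In 5 uL wells, 23 nL compound meets equimolar GST-E1A and His-CtBP (5X stock 125 nM each) for 2 h, 37 °C. Beads (5X, 50 ug/mL) then 1 h, 37 °C, dark.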
# MBNL1-CUG inh: qHTS Assay for Inhibitors of MBNL1-poly(CUG) RNA binding | TR-FRET MBNL1-His/biotin-(CUG)12 binding, 665/545 ratio | AID 2675, 2010 | 280,000 tested, 0.036% active | Potency, µM (series often up to 57.5 µM), for inactives: top-dose activity change, negative = inhibition, usual class: inhibitors; active = well fitted inhibition curve with a large enough effect in the signal ratio, with a control signal flat, not every such curve was filed as active; inconclusive = small, poorly fitted or top-dose-only effect, or effect the other way, or a change in a side signal; inactive = no such curve, though single readings can be large or run the other way; the % refers to the signal ratio; also: potency is read from the fitted curve at half-maximal effect; % is scaled to controls: 0 for no effect and ±100 for the full control effect
#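 TR-FRET readout: Ex 340 nm, 665/545 nm emission ratio, normalized to buffer-only (basal) and MBNL1-(CUG)12 controls. Complex of MBNL1-His with Biotin-(CUG)12, compounds 92 nM–58 uM, incubated 60 min at room temperature.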
# CBFb-RUNX1 inh: qHTS Assay for Compounds Blocking the Interaction Between CBF-beta and RUNX1 for the Treatment of Acute Myeloid Leukemia | AlphaScreen CBFb-His/RUNX1-biotin binding, biochemical | Runt-related transcription factor 1 (Homo sapiens) + Core-binding factor subunit beta … | 230,000 tested, under 10 active | Potency, µM (titrated, usually from 59.8 µM), inactives show top-dose activity, negative = inhibition, most hits filed as inhibitors; also: % of control where 0% means no effect
#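 His-tagged CBF-beta and biotinylated RUNX1 (30 nM each) were premixed 20 min at room temperature, exposed to compound for 15 min, then given nickel-chelate and streptavidin AlphaScreen beads (50 ng each). After 90 min, AlphaScreen signal was read.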
# Six1-Eya2 inh: qHTS Assay for Inhibitors of the Six1/Eya2 Interaction | Homeobox protein SIX1 (Homo sapiens) + Protein phosphatase EYA2 (Homo sapiens), … | AlphaScreen GST-Six1/His-Eya2 binding, biochemical; active compounds read low | 360,000 tested, 0.56% active | activity change, % (concentration not given with the values); in the data active = activity change below about -65%; inconclusive = mostly about -30% to -63%; also: % is scaled to controls: 0 for no effect and ±100 for the full control effect
#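 Six1/Eya2 binding was read as AlphaScreen signal after compounds were pinned into GST-Six1 plus His-tagged Eya2 (5X stock 250/500 nM) in pH 8.0 Tris/NaCl/TCEP buffer, beads added, then incubated 1 h, 37 C, dark.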
# VP16 counter: VP16 counterscreen qHTS for inhibitors of ROR gamma transcriptional activity. 310,000 tested, 3.5% active. Potency, µM (doses to about 53.6 µM), without a hit: at the top dose activity, negative = inhibition, usual class: inhibitors. Drosophila S2 Gal4-VP16 UAS-luciferase, luminescence, 20 h. AID 2546, 2010;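 also: Gal4-VP16 expression switched on by copper sulfate through the metallothionein promoter; potency is read from the fitted curve at half-maximal effect; % is scaled to controls: 0 for no effect and ±100 for the full control effect; nearly all actives have a fitted effect of over 50% in size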
# * marks the source's active call; other numbers are inactive results; ? = inconclusive; / = no result given; [ ] = another dose, or the depositor's remark. A selection: hits, their analogues and other compounds. The true share with any hit is near 5.5%. Unless noted, calls follow the shape of the dose curve; as a rule, active = well fitted curve in the direction sought with a large enough effect; inconclusive = small, poorly fitted or top-dose-only effect, or another doubt; inactive = no such curve, though single readings can be large; an effect the other way counts as inactive or inconclusive.
SMILES,RORgamma inh,CtBP-E1A blk,MBNL1-CUG inh,CBFb-RUNX1 inh,Six1-Eya2 inh,VP16 counter
c1ccc(SCCN2CCN(c3ccccc3)CC2)cc1,-2%,-29,-5%,/,-23,2%
O=C(Nc1ccccn1)Nc1cccs1,22%,5,4%,-5%,-3,10µM*
Cc1occc1C(=O)N/N=C/c1ccc(-c2ccccc2)cc1,13µM*,1,-2%,/,-13,?
Cc1cc(=O)oc(C)c1C(=O)Nc1ccccc1F,8%,4,-1%,4%,6,2%
CCOC(=O)C(C(=O)OCC)C(C(=O)OCC)N1CCOCC1 (configuration not stated),0%,12,1%,15%,1,5.6µM*
CN(C)S(=O)(=O)c1ccc(C(=O)OC2CCOC2=O)cc1 (configuration not stated),-10%,9,1%,/,-1,-1%
O=C(Nc1ccc(F)cc1)c1nc[nH]c1C(=O)O,0%,/,4%,/,-77*,-6%
O=C(CSc1ccc(-c2cccc([N+](=O)[O-])c2)nn1)NC1CCCC1,1.8µM*,0,?,6%,-5,-2%
O=C(N/N=C/c1ccccc1Cl)C1CC1,-15%,2,13%,/,-8,-17%
CNC(=S)Nc1ccc(C)cc1,?,-3,3%[11.5 µM],0%,-2,13%
O=C(CSC1=NCCS1)Nc1ccc2ccccc2c1,12%,0,4%,-4%,5,-8%
Cc1c(Cl)cccc1NC(=S)NCCc1ccc(S(N)(=O)=O)cc1,8%,0,-14%,-1%,2,11%
Cc1cccc(NC(=S)N/N=C/c2cccc([N+](=O)[O-])c2)c1,1.1µM*,-1,4%,8%,-4,-9%[0.365 µM]
CC(C)C[C@H](NC(=O)c1nc[nH]c1C(=O)NCc1ccc(CNC(=O)OC(C)(C)C)cc1)C(=O)OCc1ccccc1,11µM*,-1,-6%,/,-6,?
COc1cc(CN(C)c2ccc(S(=O)(=O)N3CCCC3)cn2)ccc1OC(F)F,/,6,/,/,24,/
O=C(c1ccco1)C(O)c1ccco1 (configuration not stated),-23%,/,7%,/,-3,2%
O=C(Cc1ccc(Cl)cc1)Oc1cccc2cccnc12,1.4µM*,-83*,5%,-23%,-91*,4µM*
CC(=O)/C=C/n1c(=S)oc2ccccc21,2.8µM*,0,/,1%,-3,3.2µM*
O=C(/C=C/c1ccc(Cl)cc1)Nc1ccc(N2CCOCC2)cc1,12%,-2,-1%,-3%,-9,9%[10 µM]
CNC(=S)NCc1ccc(OC)cc1,0%,-15,-2%,2%,-17,0%
COC(=O)C1=C(C(=O)OC)[C@@H]2Nc3ccccc3[C@@]23C[C@@H](C(=O)OC)N(S(=O)(=O)c2ccc(C(F)(F)F)cc2)C3=N1,/,/,/,-3%[13.1 µM],/,/
Cc1cccn2cc(-c3ccc(NC(=O)Cc4ccccc4)cc3)nc12,5µM*,1,-12%,11%,3,?
COc1ccccc1CNC(=S)NCCc1ccccc1,2.5µM*,-2,-7%,-4%,-12,?
CCCOc1ccc(N2C(=O)CC(N(CCc3ccc(OC)cc3)C(=O)c3ccccc3)C2=O)cc1 (configuration not stated),13%,2,3%,-7%,1,-1%
NC(=S)N/N=C/c1ccc2c(c1)OCCO2,11µM*,-5,/,1%,-15,?
SMILES,RORgamma inh,CtBP-E1A blk,MBNL1-CUG inh,CBFb-RUNX1 inh,Six1-Eya2 inh,VP16 counter
Cc1cc(C)cc(NC(=S)N2CCN(Cc3ccccc3)CC2)c1,7.1µM*,-2,-1%,0%,-9,?
CC(=O)Nc1ccc(NC(=S)NC(=O)C2CC2)cc1,-4%,-5,3%,/,15,-2%
CC(C(=O)N1CCc2ccccc21)N(C)CC(=O)Nc1ccccc1Cl (configuration not stated),/,-3,/,/,7,/
CC(C)CC1(C)NC(=O)N(CC(=O)N2C(C)CCCC2C)C1=O (configuration not stated),/,-2,/,/,5,/
CCOc1ccc(/C=C(\C#N)C(=O)NCC2CCCO2)cc1OCC (configuration not stated),-7%[10 µM],-66*,/,0%,-5,-4%
CCN=C1NN=C(c2ccc(C)cc2)CS1,11µM*,3,8%,-6%,-10,?
O=C(C#Cc1ccccc1)c1ccc([N+](=O)[O-])cc1,11µM*,-3,?,-18%,-1,7.9µM*
CC1CCCC(n2c(=S)[nH]c3ccccc3c2=O)C1C (configuration not stated),0.28µM*,-3,-11%,-6%,-1,0.63µM*
CCCc1nc2ccccc2n1Cc1ccccc1OC,6.3µM*,-1,/,-10%,0,?
CCOc1ccc2nc(NC(=O)CSC3=NCCS3)sc2c1,14µM*,0,-4%,4%,0,-18%
CCC1=NN(C(=O)C(=O)Nc2ccc(Br)cc2)C(O)(C(F)(F)F)C1 (configuration not stated),2.8µM*,33,-5%,-8%,2,5µM*
Cc1cc(C)nc(SCNC(=O)c2ccccc2)n1,2.8µM*,13,10%,-3%,8,4µM*
O=C1CS/C(=N/N=C2CCCC2)N1,7.9µM*,-4,-2%,-7%,2,?
COc1ccc(/C=N/NC(=O)c2cccnc2)cc1COc1ccc([N+](=O)[O-])c(C)c1,-41%,-23,/,-20%,-13,1%
CC(C)(C)OC(=O)N1CCCN(C(c2ccnc3ccccc23)c2nnnn2-c2ccc3c(c2)OCCO3)CC1 (configuration not stated),/,?,/,/,-13,/

# Screens (PubChem BioAssay)
